Reference: PubChem BioAssay (EPA / NIEHS)
Values joined by “and” are separate entries in the source; they are usually repeats but may differ in a detail not shown here. Identical values can stand only once. Active and inactive are the calls of the source. The calls were made as follows: active = hit-call score of the fitted dose curve at least 0.9, where 1 is the maximum; inactive = score below 0.9.

Assay: BSK_BT_Bcell_Proliferation: Viability Assessment in the BioMAP Diversity Plus: BT Assay for B cell Proliferation (AID 2284227)
Conditions: primary human B cells with PBMC
Description: BSK_BT is a cell-based, multiplexed-readout assay that uses B cell and peripheral blood mononuclear cells, a human vascular primary cell co-culture, with measurements taken at 24 hours after chemical dosing in a microplate: 96-well plate.BSK_BT_Bcell_Proliferation is an assay component measured in the BSK_BT assay. It measures protein content, a form of viability reporter, as detected with absorbance signals by Sulforhodamine staining technology.Data from the assay component BSK_BT_Bcell_Proliferation was analyzed at the endpoint, BSK_BT_Bcell_Proliferation, in the positive analysis fitting direction relative to DMSO as the negative control and baseline of activity. Using a type of viability reporter, gain or loss-of-signal activity can be used to understand cellular changes in viability. To generalize the intended target to other relatable targets, this assay endpoint is annotated to the 'cell cycle' intended target family, where the subfamily is 'proliferation'.
The levels of cell surface (or secreted, indicated by the prefix "s") biomarker endpoints were measured by ELISA. Overt cytotoxicity to cells in confluent adherent cultures (all systems other than the BT system) was assessed by measuring total protein levels using sulforhodamine B (SRB) staining in parallel cultures at the time of biomarker measurements, indicated as SRB endpoints. For proliferation assays for adherent cell types, individual cell types are cultured at sub-confluence and relative cell numbers quantified by SRB staining at time points optimized for each system (48 h: 3C and CASM3C systems; 72 h: BT and HDF3CGF systems; 96 h: SAg system). SRB was performed by staining cells with 0.1% SRB after fixation with 10% TCA and reading wells at 560 nm.Viability and proliferation of PBMC (T cells) was quantified by Alamar Blue reduction for the SAg and BT systems. For PBMC viability (referred to as PBMC Cytotoxicity within the assay endpoint names), cells were plated (75,000/well in a 96-well plate) and then chemical samples added for 1 h before addition of activators, SEB and TSST-1 (20 ng/mL final concentration each). Cells were incubated for 90 h. Then, Alamar Blue (20 uL/well) (Invitrogen, Cat DAL1100) was added for 6 h, and the plates were read with a fluorescence microplate reader at 546/580 nm (excitation/emission). For PBMC proliferation, cells were plated and activated as above but incubated for only 16 h prior to addition of Alamar Blue. Plates were read after 6 h.

Row | Structure (SMILES) | outcome | AC50
1 | CC(C)CC(=O)CC(C)CC(C)C (stereo not given) | inactive | –
2 | OC(C(F)(F)F)(C(F)(F)F)C(O)(C(F)(F)F)C(F)(F)F | – | 37 µM (active) and 28.2 µM (active)
3 | CCCCCCCCCCC1CO1 (stereo not given) | inactive | –
4 | CN(C)CCC(c1ccc(Cl)cc1)c1ccccn1 (stereo not given) | inactive | –
5 | Cc1cccnc1 | inactive | –
6 | Oc1cccc2ccccc12 | – | 2.2 µM (active)
7 | Cc1cc(-n2nc3ccc(Cl)cc3n2)c(O)c(C(C)(C)C)c1 | inactive | –
8 | O=C(C(=O)c1ccccc1)c1ccccc1 | inactive | –
9 | CN(C)c1ccc(C(c2ccccc2)c2ccc(N(C)C)cc2)cc1 | – | 29 µM (active)
10 | COC(=O)/C=C\C(=O)OC | inactive | –
11 | CCCCCCCCCC/C=C/C1CC(=O)OC1=O (stereo not given) | inactive | –
12 | CC[N+](CC)(CC(=O)Nc1c(C)cccc1C)Cc1ccccc1 | inactive | –
13 | CCCCCCCCCCCCCCCCCC[N+](C)(C)C | – | 2.66 µM (active)
14 | Sc1nc2ccccc2s1 | inactive | –
15 | CCCCCCC(O)CCCCCCCCCCC(=O)OC (stereo not given) | inactive | –
